Assay results taken from PubChem BioAssay (Tox21).
Records with an inconclusive call do not appear. Activity calls are given as the source filed them. Calls follow the shape of the dose curve; as a rule, active = well fitted curve in the direction sought with a large enough effect in the repeat runs; inconclusive = weak or mixed curves; inactive = no such curve, though single readings can be large; an effect the other way counts as inactive or inconclusive.

Tested on: not listed separately
Assay: qHTS assay to identify small molecule antagonists of the androgen receptor (AR) signaling pathway - cell viability counter screen (AID 743033; also: nearly all actives have a fitted effect of over 45% in size; also: potency is read from the fitted curve at half-maximal effect)
Conditions: AR-bla HEK293 viability, CellTiter-Glo luminescence, 16 h; series mostly up to 58.5 µM; activity change, negative = cytotoxicity: at the top concentration
% is scaled to controls: 0 for no effect and ±100 for the full control effect.

Question: Which “activity change, negative = cytotoxicity” value does the source give for `CC/C=C\C/C=C\C/C=C\CCCCCCCC(=O)OCC` here?
Answer: -16.1% [at 78.9 µM] (inactive)

Question: With `c1ccc(CCCc2ccncc2)cc1` as the compound, how does the “activity change, negative = cytotoxicity” value read?
Answer: -17.4% (inactive)

Question: For `CCN(CC)CCOC(=O)C(c1ccccc1)c1ccccc1`, which “activity change, negative = cytotoxicity” value is on record?
Answer: -7.96% (inactive)

Question: With `Nc1c(Cl)cc(Cl)cc1[N+](=O)[O-]` as the compound, how does the “activity change, negative = cytotoxicity” value read?
Answer: -8.83% (inactive)

Question: Which “activity change, negative = cytotoxicity” value does the source give for `Cc1ccc2c(c1[N+](=O)[O-])C(=O)c1ccccc1C2=O` here?
Answer: -2.26% (inactive)

Question: For `CC(C)(O)c1coc(S(=O)(=O)NC(=O)Nc2c3c(cc4c2CCC4)CCC3)c1`, which “activity change, negative = cytotoxicity” value is on record?
Answer: -1.42% (inactive)

Question: With `CC(=O)NCCO` as the compound, how does the “activity change, negative = cytotoxicity” value read?
Answer: -11.9% (inactive)

Question: With `O=C1c2ccccc2C(=O)c2c(O)ccc(O)c21` as the compound, how does the “activity change, negative = cytotoxicity” value read?
Answer: -21% (inactive)

Question: Which “activity change, negative = cytotoxicity” value does the source give for `Nc1ccc(N=Nc2ccc(N)cc2)cc1` here?
Answer: -4.71% (inactive)

Question: Which “activity change, negative = cytotoxicity” value does the source give for `CC(C)OC(=O)c1ccccc1C(=O)OC(C)C` here?
Answer: 1.94% (inactive)

Question: With `COc1cc(S(=O)(=O)Nc2ccccc2)c(OC)cc1N` as the compound, how does the “activity change, negative = cytotoxicity” value read?
Answer: 0.446% (inactive)

Question: For `COC(=O)c1sccc1S(N)(=O)=O`, which “activity change, negative = cytotoxicity” value is on record?
Answer: 4.71% (inactive)

Question: With `CS(=O)(=O)c1ccc([C@@H](C[C@H]2CCC(=O)C2)C(=O)Nc2cnccn2)cc1Cl` as the compound, how does the “activity change, negative = cytotoxicity” value read?
Answer: 2.79% (inactive)

Question: For `CC(C)C(O)C(C)(C)CO` (stereo not given), which “activity change, negative = cytotoxicity” value is on record?
Answer: 13.6% [at 78.9 µM] (inactive)

Question: For `COC(=O)C1=C(C)NC(C)=C(C(=O)OC(C)(C)CN(C)CCC(c2ccccc2)c2ccccc2)C1c1cccc([N+](=O)[O-])c1` (stereo not given), which “activity change, negative = cytotoxicity” value is on record?
Answer: 1.32% (inactive)

Question: With `CCCCCCC(O)CCCCCCCCCCC(=O)OC` (stereo not given) as the compound, how does the “activity change, negative = cytotoxicity” value read?
Answer: 0.159% (inactive)

Question: Which “activity change, negative = cytotoxicity” value does the source give for `CC(C)(C)C(O)/C=C/c1ccc2c(c1)OCO2` (stereo not given) here?
Answer: 8.08% (inactive)

Question: Which “activity change, negative = cytotoxicity” value does the source give for `O=C(c1ccccc1)c1ccc(O)cc1` here?
Answer: -0.532% [at 78.9 µM] (inactive)

Question: With `CCCCCCCCCCCSCC(=O)O` as the compound, how does the “activity change, negative = cytotoxicity” value read?
Answer: 0.892% (inactive)

Question: Which “activity change, negative = cytotoxicity” value does the source give for `O=CNNC=O` here?
Answer: 0.663% [at 78.9 µM] (inactive)

Question: With `CCCCCCCC/C=C\CCCCCCCC(=O)OCCO` as the compound, how does the “activity change, negative = cytotoxicity” value read?
Answer: -10.8% [at 78.9 µM] (inactive)

Question: With `CCN(CC)C(=O)/C(C#N)=C/c1cc(O)c(O)c([N+](=O)[O-])c1` as the compound, how does the “activity change, negative = cytotoxicity” value read?
Answer: 18.2% (inactive)

Question: For `COc1cc(OC)c2ccc(=O)oc2c1`, which “activity change, negative = cytotoxicity” value is on record?
Answer: 1.53% (inactive)

Question: With `O=C(O)c1cccc(C[C@@H]2COc3ccc(OCc4nc5cc(F)ccc5s4)cc3[C@@H]2O)c1` as the compound, how does the “activity change, negative = cytotoxicity” value read?
Answer: 3.27% (inactive)

Question: With `CC(=O)OCCC(C)CC(C)(C)C` (stereo not given) as the compound, how does the “activity change, negative = cytotoxicity” value read?
Answer: 1.87% (inactive)

Question: For `C=C(C)c1ccccc1`, which “activity change, negative = cytotoxicity” value is on record?
Answer: 0.0985% (inactive)

Question: Which “activity change, negative = cytotoxicity” value does the source give for `c1ccc(CNc2ncnc3c2ncn3C2CCCCO2)cc1` (stereo not given) here?
Answer: 15.1% (inactive)

Question: For `Cc1c(C2(c3cc(Br)c(O)c(Br)c3C)OS(=O)(=O)c3ccccc32)cc(Br)c(O)c1Br`, which Potency is on record?
Answer: 16.9 µM (active)

Question: With `CC(=O)Oc1cccc(O)c1` as the compound, how does the “activity change, negative = cytotoxicity” value read?
Answer: 10.2% (inactive)

Question: For `CC(C)COC(=O)c1ccc(O)cc1`, which “activity change, negative = cytotoxicity” value is on record?
Answer: -14.6% (inactive)

Target: Androgen receptor (Homo sapiens) (UniProt P10275)
Sequence (P10275 whole entry, looked up): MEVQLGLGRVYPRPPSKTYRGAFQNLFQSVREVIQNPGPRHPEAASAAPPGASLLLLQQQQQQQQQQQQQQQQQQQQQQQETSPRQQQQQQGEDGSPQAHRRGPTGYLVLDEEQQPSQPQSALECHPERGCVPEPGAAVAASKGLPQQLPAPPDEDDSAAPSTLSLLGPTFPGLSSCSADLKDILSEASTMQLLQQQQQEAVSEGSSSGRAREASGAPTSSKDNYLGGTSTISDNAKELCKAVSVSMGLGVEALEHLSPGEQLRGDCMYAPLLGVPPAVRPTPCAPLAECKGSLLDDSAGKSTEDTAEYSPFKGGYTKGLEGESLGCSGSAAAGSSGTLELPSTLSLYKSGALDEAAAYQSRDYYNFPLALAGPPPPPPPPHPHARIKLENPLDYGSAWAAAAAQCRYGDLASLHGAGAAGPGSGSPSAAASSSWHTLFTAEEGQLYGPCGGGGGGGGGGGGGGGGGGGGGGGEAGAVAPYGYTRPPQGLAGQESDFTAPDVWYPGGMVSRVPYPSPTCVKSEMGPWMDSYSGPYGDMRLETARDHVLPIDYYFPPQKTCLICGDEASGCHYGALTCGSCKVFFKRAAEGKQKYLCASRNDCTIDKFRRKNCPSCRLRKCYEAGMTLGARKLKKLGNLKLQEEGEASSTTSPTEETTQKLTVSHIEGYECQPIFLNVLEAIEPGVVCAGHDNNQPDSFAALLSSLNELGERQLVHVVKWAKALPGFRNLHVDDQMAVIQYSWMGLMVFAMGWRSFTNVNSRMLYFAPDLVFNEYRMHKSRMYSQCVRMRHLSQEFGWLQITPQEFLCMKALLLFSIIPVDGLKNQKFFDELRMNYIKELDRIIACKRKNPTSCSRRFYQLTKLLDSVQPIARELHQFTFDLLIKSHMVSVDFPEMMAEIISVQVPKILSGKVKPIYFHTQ
Assay: qHTS assay to identify small molecule agonists of the androgen receptor (AR) signaling pathway using the MDA cell line (AID 743040; also: nearly all actives have a fitted effect of over 20% in size)
Conditions: MDA-kb2 AR-luc cells, MMTV luciferase, 16 h; series mostly up to 70.3 µM; activity change: at the top concentration
Outline: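 Testing was done with the MDA-kb2 AR-luc line, a human breast carcinoma stably transfected with MMTV-luciferase containing AR and GR response elements. Cells were exposed 16 h at 37C before ONE-Glo luminescence detection.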

Question: With `Nc1c(Cl)cc(Cl)cc1[N+](=O)[O-]` as the compound, how does the “activity change” value read?
Answer: 0% (inactive)

Question: With `COC(=O)C1=C(C)NC(C)=C(C(=O)OC(C)(C)CN(C)CCC(c2ccccc2)c2ccccc2)C1c1cccc([N+](=O)[O-])c1` (stereo not given) as the compound, how does the “activity change” value read?
Answer: -11.2% (inactive)

Question: For `O=C(c1ccccc1)c1ccc(O)cc1`, which “activity change” value is on record?
Answer: -0.114% [at 95 µM, hits give high values] (inactive)

Question: With `CCN(CC)C(=O)/C(C#N)=C/c1cc(O)c(O)c([N+](=O)[O-])c1` as the compound, how does the “activity change” value read?
Answer: 2.37% (inactive)

Question: For `COc1cc(OC)c2ccc(=O)oc2c1`, which “activity change” value is on record?
Answer: 1.09% (inactive)
